Hits are enriched below; roughly 3% of the tested compounds scored in any of these assays.
SNCA viab count – counter-screen for SNCA expression inhibitors: cell viability. HEK-293-SNCA-luc viability, GF-AFC fluorescence, 24 h. AID 1671193. Potency, µM (highest dose often 57.1 µM), without a hit: top-dose activity change, negative = cytotoxicity, usual class: cytotoxic. 150,000 tested, 0.12% active;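 also: potency is read from the fitted curve at half-maximal effect; 0% = DMSO-treated cells and -100% = medium-only wells without cells; nearly all actives have a fitted effect of over 30% in size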
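HEK-293-SNCA-luc cells (1500/well) plated 24 h, then exposed 24 h to a dilution series; GF-AFC added 30 min at 37C, fluorescence 405/540 nm; normalised to medium-only and DMSO wells, Hill fit.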
IP6K1 inhibitor – inhibitors of human IP6K1 | Q92551 | IP6K1 kinase, ADP-Glo luminescence, 2 h; hits give low values | activity change, % (series mostly up to about 58 µM) | 140,000 tested, 0.81% active; in the data active = activity change below about -25%; also: % is scaled to controls: 0 for no effect and ±100 for the full control effect
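ADP-Glo luminescence measures ADP made by human IP6K1 during a 2 h RT reaction with ATP/IP6 (mix at 1.3 mM/130 uM); top library doses 57.5 and 19.1 uM final.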
SNCA expr inhib – SNCA gene expression inhibition; 140,000 tested, 0.17% active; HEK-293 SNCA-luciferase knock-in, luminescence, 24 h; Potency, µM (doses to about 57.2 µM), inactives show at the top dose activity change, negative = inhibition, hits mostly inhibitors; AID 1671194;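 also: potency is read from the fitted curve at half-maximal effect; plate controls were DMSO cells for no effect and cell-free wells for full effect; nearly all actives have a fitted effect of over 45% in size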
KDM5B inhibitor – inhibitors of human KDM5B histone demethylase | Q9UGL1 | KDM5B demethylase, FDH-coupled NADH fluorescence (FDH is formaldehyde dehydrogenase) | Potency, µM (titrated, usually from 57.7 µM), actives largely listed as inhibitors | 220,000 tested, 2.6% active | AID 1347165; also: potency is read from the fitted curve at half-maximal effect; 0% is about no effect; nearly all actives have a fitted effect of over 70% in size
Target sequence (Q9UGL1 whole entry, looked up): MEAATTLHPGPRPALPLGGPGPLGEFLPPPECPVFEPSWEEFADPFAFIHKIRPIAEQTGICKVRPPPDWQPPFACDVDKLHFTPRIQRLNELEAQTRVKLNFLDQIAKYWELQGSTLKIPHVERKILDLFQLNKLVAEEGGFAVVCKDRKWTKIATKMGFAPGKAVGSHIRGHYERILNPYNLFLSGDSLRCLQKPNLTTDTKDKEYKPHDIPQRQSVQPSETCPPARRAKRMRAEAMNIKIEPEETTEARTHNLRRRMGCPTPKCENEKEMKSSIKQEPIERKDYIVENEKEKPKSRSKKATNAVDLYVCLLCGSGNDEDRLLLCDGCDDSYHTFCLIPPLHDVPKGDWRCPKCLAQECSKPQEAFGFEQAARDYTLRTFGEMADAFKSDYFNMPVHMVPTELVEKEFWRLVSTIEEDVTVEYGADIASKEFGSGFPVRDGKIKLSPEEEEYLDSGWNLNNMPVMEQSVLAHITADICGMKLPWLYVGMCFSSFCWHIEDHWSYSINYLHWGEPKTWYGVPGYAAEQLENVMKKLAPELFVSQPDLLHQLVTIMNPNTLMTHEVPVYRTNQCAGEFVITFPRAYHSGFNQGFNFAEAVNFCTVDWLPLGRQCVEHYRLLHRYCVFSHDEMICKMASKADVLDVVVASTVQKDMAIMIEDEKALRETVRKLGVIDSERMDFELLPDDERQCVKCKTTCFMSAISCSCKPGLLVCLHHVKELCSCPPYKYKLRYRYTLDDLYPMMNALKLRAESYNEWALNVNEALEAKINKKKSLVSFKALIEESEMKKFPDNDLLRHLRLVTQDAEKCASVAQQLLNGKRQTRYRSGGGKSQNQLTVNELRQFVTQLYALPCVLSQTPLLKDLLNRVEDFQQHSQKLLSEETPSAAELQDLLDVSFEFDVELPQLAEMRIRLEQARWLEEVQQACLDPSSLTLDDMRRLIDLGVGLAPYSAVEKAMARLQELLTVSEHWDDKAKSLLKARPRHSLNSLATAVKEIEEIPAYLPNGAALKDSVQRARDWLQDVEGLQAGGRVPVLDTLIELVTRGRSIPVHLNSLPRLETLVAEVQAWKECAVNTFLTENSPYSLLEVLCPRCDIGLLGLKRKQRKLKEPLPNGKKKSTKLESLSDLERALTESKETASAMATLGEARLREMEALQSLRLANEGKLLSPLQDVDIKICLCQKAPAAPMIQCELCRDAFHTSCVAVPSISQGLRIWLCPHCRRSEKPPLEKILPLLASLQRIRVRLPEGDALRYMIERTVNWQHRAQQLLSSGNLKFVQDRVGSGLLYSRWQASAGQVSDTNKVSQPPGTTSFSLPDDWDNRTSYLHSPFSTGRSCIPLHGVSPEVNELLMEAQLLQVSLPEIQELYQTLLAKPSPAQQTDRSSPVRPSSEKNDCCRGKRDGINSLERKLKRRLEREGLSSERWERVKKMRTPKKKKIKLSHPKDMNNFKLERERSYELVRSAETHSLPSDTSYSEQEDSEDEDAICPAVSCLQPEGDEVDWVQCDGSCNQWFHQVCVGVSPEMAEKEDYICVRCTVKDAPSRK
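Measured: NADH fluorescence change, 30 min, RT. System: KDM5BΔAP 200 nM final, H3K4me3 peptide, α-KG, Fe(II), ascorbate, NAD⁺ plus FDH, pH 7.5 HEPES. Compounds: titrated, 10 min pre-incubation with enzyme.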
Starred values were filed as active, the others as inactive; ! = a repeat was not active; [ ] = remark or other dose. Unless noted, calls follow the shape of the dose curve; as a rule, active = well fitted curve in the direction sought with a large enough effect; inconclusive = small, poorly fitted or top-dose-only effect, or another doubt; inactive = no such curve, though single readings can be large; an effect the other way counts as inactive or inconclusive.

Screening C#C[C@]1(OC(C)=O)CCC2C3CCc4cc(OC(C)=O)ccc4C3CCC21C (stereo partly drawn) returned KDM5B inhibitor inactive.
CN(C)CCNC(=O)c1nc2nc(-c3ccccc3)c(-c3cccnc3)cc2n1C was read as SNCA viab count -8.0%[87.6 µM], IP6K1 inhibitor 6.3, SNCA expr inhib inconclusive and KDM5B inhibitor 20µM*.
COc1ccc(-c2cnc3[nH]cc(CC(=O)NCCN(C)C)c3c2)cc1 was read as SNCA viab count 2.7%[87.6 µM], IP6K1 inhibitor -16.0, SNCA expr inhib 47.5%[87.6 µM] and KDM5B inhibitor 39.8µM*.
`O=C(Cn1ccn2nc(-c3ccc(F)cc3)c(CO)c2c1=O)Nc1cccc(C(F)(F)F)c1` gave SNCA viab count 8.2%, IP6K1 inhibitor 2.1, SNCA expr inhib 6.5% and KDM5B inhibitor 22.4µM*.
Screening COCCC1(NS(=O)(=O)c2ccccc2)CCN(S(C)(=O)=O)CC1 returned SNCA viab count 0.2%, IP6K1 inhibitor -5.3, SNCA expr inhib 1.1% and KDM5B inhibitor inactive.
Screening O=C1NCCCCCCN(Cc2cccc(F)c2)[C@H]2CCC[C@@H]12 returned SNCA viab count -9.1%, IP6K1 inhibitor 13.0, SNCA expr inhib inconclusive and KDM5B inhibitor inconclusive.
For O=C(Cn1ccn2nc(-c3ccccc3)c(CO)c2c1=O)Nc1ccc(Br)cc1 the results were SNCA viab count -2.8%, IP6K1 inhibitor 14.1, SNCA expr inhib 0.2% and KDM5B inhibitor inconclusive.
CCc1cccc(C)c1NC(=O)COC(=O)c1cc(C)nc2ccccc12 was read as KDM5B inhibitor inactive.
`Cc1c(CN2CCCC(C(=O)Nc3cccc(-c4cc5ccccc5[nH]4)c3)C2)cnn1C` (stereo not drawn) gave SNCA viab count inconclusive, IP6K1 inhibitor -7.3, SNCA expr inhib inconclusive and KDM5B inhibitor 28.2µM*.
For O=C1NC(=NC2CCCC2)C2(CCCN(CC3CCCCC3)C2)N1c1cc(F)cc(F)c1 (stereo not drawn) the results were SNCA viab count inconclusive, IP6K1 inhibitor -11.4, SNCA expr inhib -16.0% and KDM5B inhibitor inconclusive.
`CNC(=O)[C@@H](Cc1ccccc1)N1CCC[C@H]1C(=O)NCc1ccccn1` gave SNCA viab count 16.4%[87.6 µM], IP6K1 inhibitor -2.3, SNCA expr inhib -10.2%[87.6 µM] and KDM5B inhibitor 28.2µM*.
`O=C(CCCc1ccccc1)Nc1ccc(OC2CCNCC2)nc1` gave SNCA viab count 2.4%, IP6K1 inhibitor 6.6, SNCA expr inhib 99.8% and KDM5B inhibitor 17.8µM*.
Screening Cc1ccc(C(=O)NCC(=O)NCCc2c[nH]c3ccccc23)cc1C returned KDM5B inhibitor inactive.
COc1cccc(CCC(=O)NCc2nnc3cc(-c4nc(C5CC5)no4)ccn23)c1 was read as SNCA viab count -2.7%, IP6K1 inhibitor 10.4, SNCA expr inhib 6.4% and KDM5B inhibitor 28.2µM*.
COc1ccccc1-c1cc(NCC2CCOCC2)c2onc(C)c2n1 was read as SNCA viab count 5.6%[87.6 µM], IP6K1 inhibitor -2.0, SNCA expr inhib 1.7%[87.6 µM] and KDM5B inhibitor inactive.
Cc1noc2c(Nc3ccncc3)cc(-c3ccc(F)cc3)nc12 was read as SNCA viab count 0.8%[87.6 µM], IP6K1 inhibitor -9.5, SNCA expr inhib 0.8%[87.6 µM] and KDM5B inhibitor 28.2µM*.
Screening COCCNC(=O)C[C@@H]1C[C@@H](C(C)C)[C@H](CNC(=O)C2CC2)C=C1C returned SNCA viab count -2.4%[87.6 µM], IP6K1 inhibitor -5.7, SNCA expr inhib 12.8%[87.6 µM] and KDM5B inhibitor 35.5µM*.
`O=C(Cc1ccc(Cl)cc1)N1CCN(c2nnc3ccccn23)CC1` gave SNCA viab count 2.8%, IP6K1 inhibitor 25.4, SNCA expr inhib -6.9% and KDM5B inhibitor 25.1µM*.
`CC(C)C(=O)Nc1ccc(C2(C(=O)N3CCN(c4ccccn4)CC3)CCCCC2)cc1` gave SNCA viab count -0.4%, IP6K1 inhibitor 8.2, SNCA expr inhib -4.7% and KDM5B inhibitor 22.4µM*.
Screening COc1ccccc1-c1nc(C(=O)NC2CC2)n2ccccc12 returned SNCA viab count -6.3%[87.6 µM], IP6K1 inhibitor 18.1, SNCA expr inhib 65.6%[87.6 µM] and KDM5B inhibitor inactive.
Screening COc1ccccc1-c1nc(C(=O)NCc2ccc(F)cc2)n2ccncc12 returned SNCA viab count inconclusive, IP6K1 inhibitor -11.9, SNCA expr inhib 0.4% and KDM5B inhibitor 89.1µM*.
`CCOc1cccc(-c2nc(C(=O)NCc3ccc4c(c3)OCO4)cs2)c1` gave SNCA viab count -0.8%, IP6K1 inhibitor -6.7, SNCA expr inhib -1.7% and KDM5B inhibitor 25.1µM*.
`CC(C)(CNC(=O)C1(c2ccc(F)cc2)CCC1)C(N)=O` gave KDM5B inhibitor inactive.
CN1Cc2cccn2CC1CNC(=O)c1ccoc1 (stereo not drawn) was read as SNCA viab count -6.7%, IP6K1 inhibitor 15.5, SNCA expr inhib -4.0% and KDM5B inhibitor 28.2µM*.
Screening COc1ccc2[nH]c3c(c2c1)CCNC31CCN(C(=O)c2cccn2C)CC1 returned SNCA viab count 0.5%[12.5 µM], IP6K1 inhibitor -1.6, SNCA expr inhib 25.1µM* and KDM5B inhibitor inconclusive.
Screening COC(=O)CNC(=O)c1nc(-c2ccccc2)c2ccccn12 returned SNCA viab count 3.6%[87.6 µM], IP6K1 inhibitor 15.8, SNCA expr inhib -6.7%[87.6 µM] and KDM5B inhibitor inactive.
`CN(Cc1ccccc1)C(=O)C1(C)COCc2cnc(Nc3ccccc3)nc21` (stereo not drawn) gave SNCA viab count -26.1%[87.6 µM], IP6K1 inhibitor -2.6, SNCA expr inhib -18.0%[87.6 µM] and KDM5B inhibitor inactive.
CCc1nc2c(c(-c3ccc(Cl)cc3)n1)CN(Cc1ccc(OC)cc1)CC2 was read as SNCA viab count inconclusive, IP6K1 inhibitor -4.4, SNCA expr inhib inconclusive and KDM5B inhibitor 17.8µM*.
For CN(C)C[C@@H]1CN(c2ncccn2)C[C@H]1NC(=O)c1ccncn1 the results were SNCA viab count 8.4%, IP6K1 inhibitor 4.6, SNCA expr inhib -11.0% and KDM5B inhibitor 31.6µM*.
For O=C(NCCC1CCCCC1)c1ccc2nccn2c1 the results were SNCA viab count 1.5%[87.6 µM], IP6K1 inhibitor -5.0, SNCA expr inhib 83.1%[87.6 µM] and KDM5B inhibitor 28.2µM*.
For Cc1cc(NC(=O)CNc2cc(S(=O)(=O)N3CCOCC3)ccc2Oc2ccc(F)cc2)no1 the results were KDM5B inhibitor inactive.
For COC1CCCN(c2ncccc2-c2cc(-c3ccccc3)nc3c(C)noc23)C1 (stereo not drawn) the results were SNCA viab count inconclusive, IP6K1 inhibitor 0.5, SNCA expr inhib -7.2%[87.6 µM] and KDM5B inhibitor 39.8µM*.
`O=C(NCCN1CCCCC1)c1nnn2cc(-c3ccccc3)[nH]c(=O)c12` gave SNCA viab count -13.6%, IP6K1 inhibitor -13.7, SNCA expr inhib -5.3% and KDM5B inhibitor inactive.
CCCNC(=S)Nc1cc(Cl)c(Cl)cc1Cl was read as KDM5B inhibitor inactive.
For Cc1cn2nc(C(=O)N3CCN(C4CCCCC4)CC3)cc2c(N(C)Cc2ccccc2)n1 the results were SNCA viab count 5.0%, IP6K1 inhibitor 4.2, SNCA expr inhib 0.1% and KDM5B inhibitor inconclusive.
`Cc1[nH]c2ccccc2c1C(C[N+](=O)[O-])c1ccc(C(F)(F)F)cc1` (stereo not drawn) gave KDM5B inhibitor inactive.
`CCn1c(CO)nnc1C1CC(NC(=O)c2sccc2N)C1` (stereo not drawn) gave SNCA viab count -4.6%, IP6K1 inhibitor 14.0, SNCA expr inhib 73.2% and KDM5B inhibitor 11.2µM*.

High-throughput results from PubChem.
